Measurements: PubChem BioAssay (Tox21)
Inconclusive results are not listed. A call without a number means that no potency is given here. The source made the active and inactive calls. The call rests on the fitted dose curve; in most records, active means well fitted activation curve with a large enough effect; inconclusive means small, poorly fitted or top-dose-only effect; inactive means flat fitted curve, though single readings scatter.

Assay: qHTS assay to identify small molecule phospholipidosis (PLD) inducers (AID 1259344)
Conditions: HepG2 phospholipidosis, LipidTOX Red imaging, 24 h; series mostly up to 38.3 µM
Excerpt: National Center for Advancing Translational Sciences [NCATS]
Drug-induced Phospholipidosis (PLD) caused by cationic amphiphilic drugs is characterized by the appearance of unicentric or multicentric-lamellar bodies when viewed under electron microscope. Electron microscopy is the gold standard method for PLD detection, however, this method is time-consuming and labor intensive, making it unsuitable for evaluating a large set of compounds. A cell-based phospholipidosis assay has been developed using the LipidTox reagent in HepG2 cells and miniaturized into a 1536-well plate format. Drug induced phospholipid accumulation is stained with the LipidTox dyes in red color which then is determined using an automated high content screening system.
HepG2 cells are dispensed at 900 cells/3 uL/well into Collagen I-coated 1536-well black-wall/clear-bottom assay plates (Greiner Bio-One, Monroe, NC) using the Multidrop Combi 8 channel dispenser (Thermo Fisher, Waltham, MA, USA). The assay plates are incubated at 37 C for 4 hours to allow the cell attachment. 3 uL of 1:500 LipidTOX Red dye is added using the dispenser, and then 23 nL compounds are added via a Wako Pintool station (Wako Automation, San Diego, CA). Amiodarone, a known PLD inducer, was used as a positive control and DMSO was used as a negative control. The assay plates were then incubated at 37 C for 24 hours.
For fixations, 4 uL of 8% paraformaldehyde fixative solution containing 10 ug/mL Hoechst 33342 in Dulbecco's phosphate-buffered saline (DPBS) is added using a Kalypsys washer/dispenser (Kalypsys, San Diego, CA, USA). After incubation at room temperature for 30 min, the assay plates are washed once with DPBS using a Kalypsys washer/dispenser. The assay plates are then sealed and stored at 4 C before imaging. The fluorescence intensities (595 nm excitation, 615 nm emission for LipidTOX; 352 nm excitation, 461 nm emission for Hoechst 33342) are measured using an ImageXpress Micro Widefield High Content Screening System (Molecular Devices, Sunnyvale, CA, USA) with a 20x Plan Fluor objective. Images are acquired for one site in each well and analyzed with the MetaXpress software (Molecular Devices) using the Transfluor module. Several algorithmic outputs, such as pit count per well, pit count per cell, pit integrated intensity per well, and pit integrated intensity per cell, are used for quantitative image analysis for PLD.
Potency means the concentration at half of the fitted maximal effect.

| SMILES | Potency | PLD induction |
| --- | --- | --- |
| CC(C(O)c1ccccc1)N(C)CCOC(c1ccccc1)c1ccccc1 (stereo not given) | inactive | – |
| CCN(CC)CCOC(=O)C1(C2CCCCC2)CCCCC1 | inactive | – |
| CC(=O)Nc1ccc(O)cc1 | inactive | – |
| Clc1ccccc1CN1CCc2sccc2C1 | inactive | – |
| CC1=C(/C=C/C(C)=C/C=C/C(C)=C/C(=O)Nc2ccc(O)cc2)C(C)(C)CCC1 | inactive | – |
| Nc1ccc2cc3ccc(N)cc3nc2c1 | inactive | – |
| Cc1cn[nH]c1 | inactive | – |
| O=C1NCCN1CCN1CCC(c2cn(-c3ccc(F)cc3)c3ccc(Cl)cc23)CC1 | inactive | – |
| CNC(=O)c1cc(Oc2ccc(NC(=O)Nc3ccc(Cl)c(C(F)(F)F)c3)cc2)ccn1 | inactive | – |
| C/C=C/C=N/NC(=O)c1ccncc1 | inactive | – |
| Brc1ccccc1-c1ccccc1 | inactive | – |
| CN1[C@@H]2CC[C@H]1CC(OC(=O)C(CO)c1ccccc1)C2 (stereo not given in full) | inactive | – |
| O[C@@H](c1cc(C(F)(F)F)nc2c(C(F)(F)F)cccc12)[C@H]1CCCCN1 | inactive | – |
| O=C(O)Cc1ccc(OCCNC[C@H](O)c2ccccc2)cc1 | inactive | – |
| CCN(CC)CCSC(=O)C(c1ccccc1)c1ccccc1 | inactive | – |
| CCN1CCN(c2cc(-c3ccc(F)cc3)c3c(n2)CCCCCC3)CC1 | – | 12.7% [at 7.66 µM] (inactive) |
| Cc1ccc(N)cc1O | inactive | – |
| O=C(Nc1ccc(Cl)cc1)Nc1ccc(Cl)c(C(F)(F)F)c1 | inactive | – |
| CCCSS/C(CCO)=C(\C)N(C=O)Cc1cnc(C)nc1N | inactive | – |
| N[C@@H](CSSC[C@H](N)C(=O)O)C(=O)O | inactive | – |

| SMILES | Potency | PLD induction |
| --- | --- | --- |
| COc1cc(C=C2CCC/C(=C\c3ccc(O)c(OC)c3)C2=O)ccc1O | inactive | – |
| O=C(NO)c1ccccc1 | inactive | – |
| NCCCC(O)(P(=O)(O)O)P(=O)(O)O | inactive | – |
| CN(Cc1cc(Br)cc(Br)c1N)C1CCCCC1 | inactive | – |
| CO[C@H]1C=CO[C@@]2(C)Oc3c(C)c(O)c4c(O)c(cc(O)c4c3C2=O)NC(=O)/C(C)=C\C=C/[C@H](C)[C@H](O)[C@@H](C)[C@@H](O)[C@@H](C)[C@H](OC(C)=O)[C@@H]1C | inactive | – |
| Oc1c(Br)cc(Br)c2cccnc12 | inactive | – |
| CCCCNc1c(C(=O)OCC)c(C)nc2c1cnn2CC | inactive | – |
| C[C@H]1O[C@@H](O[C@H]2[C@@H](O)C[C@H](O[C@H]3[C@@H](O)C[C@H](O[C@H]4CC[C@@]5(C)[C@H](CC[C@@H]6[C@@H]5C[C@@H](O)[C@]5(C)[C@@H](C7=CC(=O)OC7)CC[C@]65O)C4)O[C@@H]3C)O[C@@H]2C)C[C@H](O)[C@@H]1O | 11.2 µM (active) | – |
| Clc1ccc(C(Cn2ccnc2)OCc2ccsc2Cl)c(Cl)c1 (stereo not given) | inactive | – |
| CSc1ccc2c(c1)N(CCC1CCCCN1C)c1ccccc1S2 (stereo not given) | inactive | – |
| CCCCCCCCCCCCCCNCCO | inactive | – |
| CCCN(CCc1cccs1)[C@H]1CCc2c(O)cccc2C1 | inactive | – |
| O=C1OC(OC(=O)c2cccnc2Nc2cccc(C(F)(F)F)c2)c2ccccc21 (stereo not given) | inactive | – |
| CC(C)OC(=O)c1cc(C(=O)OC(C)C)cc([N+](=O)[O-])c1 | inactive | – |
| CC(=O)Oc1ccc(C2(c3ccc(OC(C)=O)cc3)Oc3ccccc3NC2=O)cc1 | inactive | – |
| C=C(c1ccc(C(=O)O)cc1)c1cc2c(cc1C)C(C)(C)CCC2(C)C | inactive | – |
| CCN(CC)CCNc1ccc(CO)c2sc3ccccc3c(=O)c12 | inactive | – |
| O=C1c2c(O)ccc(O)c2C(=O)c2c(NCCNCCO)ccc(NCCNCCO)c21 | inactive | – |
| S=P(N1CC1)(N1CC1)N1CC1 | inactive | – |
| CC(=O)Oc1ccc(C2(c3ccc(OC(C)=O)cc3)C(=O)Nc3ccccc32)cc1 | inactive | – |
